# PubChem BioAssay (NCI)
# This is part of a sample that, as a whole, favours compounds with a hit. Of some 83,000 tested, about 20% had one in any assay.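 The endpoint reported here, percent growth, reads 100 for growth as untreated, 0 for no net growth and -100 for all cells dead.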 A number with no mark means an inactive call. Calls of active or inactive are those of the source. The calls were made as follows: active = growth percent below 10; inactive = the rest.
# Key:
# Test in all cases: NCI-60 one-dose screen, 48 h (100 = growth as untreated, 0 = no growth, -100 = all killed)
# Settings in all cases: 10 µM unless noted
# SK-MEL-2 melanoma = test system: SK-MEL-2 melanoma
# EKVX NSCLC = test system: EKVX NSCLC
# SN12C renal = test system: SN12C renal
# UO-31 renal = test system: UO-31 renal
# ACHN renal = test system: ACHN renal
# CAKI-1 renal = test system: CAKI-1 renal
# A498 renal = test system: A498 renal
# CCRF-CEM leukemia = test system: CCRF-CEM leukemia
# MOLT-4 leukemia = test system: MOLT-4 leukemia
# SR leukemia = test system: SR leukemia
# OVCAR-8 ovarian = test system: OVCAR-8 ovarian
# OVCAR-5 ovarian = test system: OVCAR-5 ovarian
# OVCAR-4 ovarian = test system: OVCAR-4 ovarian
# SK-OV-3 ovarian = test system: SK-OV-3 ovarian
# OVCAR-3 ovarian = test system: OVCAR-3 ovarian
# HS 578T breast = test system: HS 578T breast
# NCI/ADR-RES ovarian = test system: NCI/ADR-RES ovarian
# TK-10 renal = test system: TK-10 renal
# RPMI-8226 leukemia = test system: RPMI-8226 leukemia
# IGROV1 ovarian = test system: IGROV1 ovarian
Compound,growth (SK-MEL-2 melanoma),growth (EKVX NSCLC),growth (SN12C renal),growth (UO-31 renal) [%],growth (ACHN renal),growth (CAKI-1 renal),growth (A498 renal),growth (CCRF-CEM leukemia),growth (MOLT-4 leukemia),growth (SR leukemia),growth (OVCAR-8 ovarian),growth (OVCAR-5 ovarian),growth (OVCAR-4 ovarian),growth (SK-OV-3 ovarian),growth (OVCAR-3 ovarian),growth (HS 578T breast),growth (NCI/ADR-RES ovarian),growth (TK-10 renal),growth (RPMI-8226 leukemia),growth (IGROV1 ovarian)
Cc1[nH]c(C(=O)Nc2ccc(C(=O)NCCN)cc2OC(C)C)c(Cl)c1Cl,98.6%,87.6%,48.1%,57.1,40.7%,14.2%,67.4%,-10.5% (active),-27.7% (active),-51.3% (active),9.08% (active),89.4%,-12.2% (active),90.5%,-6.76% (active),35.1%,91%,,,
C=CCNc1ccc2c3c(cccc13)C(=O)N(N1C(=O)c3cccc4cccc(c34)C1=O)C2=O,107%,92.8%,101%,81.1,103%,94.1%,119%,109%,101%,,,101%,107%,108%,108%,97.2%,101%,105%,109%,103%
COc1ccc(C(=S)N2CCN(c3cccc(C)c3)CC2)cc1OC,34%,102%,75%,76,79.7%,62.5%,86.4%,74%,54.8%,,,,103%,88.5%,41.1%,103%,5.68% (active),92.7%,80%,42.4%
c1ccc2c(c1)Nc1ccncc1S2,119%,73.1%,97.6%,,94.2%,61.2%,80.7%,117%,142%,200%,101%,89.5%,93.1%,112%,119%,102%,107%,109%,,99.4%
COc1ccc(C(=O)C(C)C)c2ccccc12,97.9%,94.7%,109%,,100%,97.9%,99%,-25.6% (active),97.2%,,126%,98%,108%,107%,120%,90.8%,107%,90.5%,82.5%,128%
CC(=O)CC(c1cccs1)c1c(-c2ccccc2)[nH]c2ccccc12 (configuration not stated),94.6%,72.6%,93%,,89.9%,39.4%,84%,92.6%,86.9%,,92.5%,99.8%,82.6%,90.1%,86.4%,82.1%,69%,134%,78%,83.3%
COC1=C(C)C(=O)c2c(c(CCCl)c3n2CCC3OC(C)=O)C1=O (configuration not stated),-45.6% (active),0.0316% (active),3.34% (active),,-3.88% (active),0.742% (active),-87.8% (active),50.2%,34.4%,1.94% (active),10.2%,4.93% (active),72%,-21.6% (active),-23.3% (active),-22.9% (active),8.95% (active),-37.9% (active),,
CCCCn1c(-c2ccc(-c3nc(-c4ccc(Cl)cc4)no3)cc2)nc(-c2ccccc2)c1-c1ccccc1,103%,-93.7% (active),83.2%,,60.3%,82.4%,89.1%,69.7%,65.6%,6.15% (active),88.5%,85.4%,82%,88.8%,93.9%,95.4%,82.5%,126%,,39.5%
COc1ccc(/C=C/c2c(C(=O)/C=C/c3ccc(Cl)cc3)c(C)nc3ccccc23)cc1,45.7%,47.9%,17.2%,,13.5%,29.5%,39.6%,5.29% (active),4.01% (active),,20.9%,16.9%,40.6%,64.5%,,34.4%,,,-28.6% (active),13.6%
NC(=O)Nc1ccc2ncnc(Nc3ccc(Cl)cc3)c2c1,127%,22.4%,81.9%,,47.4%,40.1%,43.4%,96%,71.2%,,89.5%,83.6%,91.9%,30.2%,74.2%,87.8%,88.7%,,101%,61%
CCCCCCCCCCCCCCCCCCOc1ccc(CC(=O)OCC[N+](C)(C)C)cc1,115%,101%,94.1%,,99.9%,90.4%,119%,102%,2.06% (active),,107%,96.8%,97.3%,107%,115%,99.6%,99.3%,,91.7%,91%
CCN(CC)CCNC(=O)c1cn2ncnc(Oc3ccc(NC(=O)Nc4ccc(Cl)c(C(F)(F)F)c4)cc3)c2c1C,-51.7% (active),-47.7% (active),-92.5% (active),,-55.2% (active),-58.9% (active),-6.51% (active),-8.36% (active),-45% (active),-56.4% (active),-42.5% (active),-62.7% (active),-8.97% (active),-85.9% (active),-70.9% (active),-44.4% (active),,,,-53.1% (active)
Fc1cc2c(cc1Cl)N(c1ncnc3ccc(-c4cnc5cnccn45)cc13)CC2,102%,63.4%,79.3%,,60.4%,62.8%,45.6%,108%,98.9%,,91.4%,74.4%,94.8%,94.2%,87.4%,93.4%,86.8%,96.9%,95.2%,48.2%
COC(=O)CCC/C=C\C[C@H]1C=CC(=O)/C1=C/C[C@@H](O)CCc1cccc(C(F)(F)F)c1,-5.48% (active),6.52% (active),-36% (active),,-87.2% (active),12.6%,-26.7% (active),-6% (active),-14.2% (active),-15.3% (active),8.44% (active),-26.6% (active),20%,24.6%,,32.3%,9.64% (active),-3.59% (active),,
CC1=C(SCCC(=O)OC(C[Se]C2=C(C)C(=O)c3ccccc3C2=O)C(=O)NC(C)(C)C)C(=O)c2ccccc2C1=O (configuration not stated),2.5% (active),-71.2% (active),-64.4% (active),,-78.3% (active),-56.4% (active),-40.6% (active),-23% (active),13.1%,18.7%,-79.4% (active),-68.9% (active),-91.5% (active),-100% (active),-97.6% (active),-21.3% (active),-68.6% (active),-94.3% (active),,
O=C(CCOCCNC(=O)COc1ccc2c(c1)OCC(c1ccc(F)cc1)C2=O)NCCCC(O)(P(=O)(O)O)P(=O)(O)O (configuration not stated),104%,94.5%,103%,,102%,94.7%,89%,96.7%,99.3%,,104%,103%,99.2%,108%,104%,105%,107%,114%,108%,118%
O=[N+]([O-])c1ccc(Oc2nc(Nc3ccc(O[C@H]4CO[C@H]5[C@@H]4OC[C@@H]5O)c(Cl)c3)ncc2F)c(Cl)c1,21.7%,43.8%,15.9%,,19.3%,7.81% (active),-2.07% (active),25.1%,-3.69% (active),10.5%,32.5%,43.2%,34.4%,9.64% (active),31.1%,-2.68% (active),81.3%,,,-13% (active)
